From PubChem
Most compounds without a hit are left out; they make up all but 2.2% or so of the library.
Ba/F3 V617F tox: reduced viability of JAK2V617F-dependent Ba/F3 cells, primary screen, JAK2V617F inhibitor project, cell-based, Ba/F3 EpoR-JAK2V617F, luminescence | inhibition, % at 5.6 µM | ATP luminescence | 220,000 compounds, 1.1% hits;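 active means inhibition above the campaign mean plus 3 SD over all tested compounds, cut at about 24% in these data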;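 further: cytokine-independent growth of Ba/F3 cells driven by EpoR plus mutant JAK2; 0% = DMSO-treated cells and 100% = JAK inhibitor I control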
BaF3 parental: parental Ba/F3 cell viability inhibition, counter-screen for JAK2V617F inhibitor project, murine pro-B, CellTiter-Glo luminescence; inhibition, % at 5.6 µM; CellTiter-Glo ATP luminescence; AID 1486, 2009; 220,000 compounds, 1.1% hits;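 active means inhibition above a per-campaign cutoff, the mean inhibition of all tested compounds plus 3 SD, cut at about 27% in these data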;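 further: 0% = DMSO wells and 100% = JAK Inhibitor I control wells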
IEC-6 cytotox: cytotoxicity in IEC-6 intestinal epithelial cells, primary screen, cytotoxicity control for KLF5 inhibitor project, cell-based, luminescence; inhibition, % at 5 µM; 290,000 compounds, 0.78% hits; IEC-6 cytotoxicity, luminescence viability; AID 1825, 2009; in the data active means inhibition above about 22%;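 further: 0% = plate median of test compound wells and 100% = cytotoxic reference compound wells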
APP transl inh: inhibitors of APP translation via 5'UTR reporter, primary screen, APP 5'UTR luciferase, SH-SY5Y cells; SH-SY5Y APP 5'UTR-luciferase reporter, luminescence; inhibition, % at 2 µM; 190,000 compounds, 0.82% hits; AID 1285, 2008;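 active means inhibition above a set limit, derived from the sample mean plus 3 SD, cut at about 45% in these data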
aSyn UTR inh: MLPCN primary screen, SNCA 5' untranslated region | 300,000 compounds, 0.82% hits | AID 1813, 2009 | inhibition, % (tested at 7.5 µM) | alpha-synuclein 5'UTR reporter, inhibitor activity; in the data active means inhibition above about 60%;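 further: H4 neuroglioblastoma cells stably carrying SNCA 5'UTR luciferase fusion; 0% = DMSO wells and 100% = positive control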
KLF5 inhibitor: KLF5 expression inhibitors, primary screen, DLD-1 cells, luminescence; DLD-1 KLF5 promoter-luciferase reporter; inhibition, % at 5 µM; 290,000 compounds, 0.23% hits; AID 1700, 2009;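 active means inhibition above a per-plate limit of that plate's mean compound inhibition plus 3 SD, cut at about 60% in these data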;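 further: 0% = DMSO wells and 100% = LY294002 at 200 µM; higher means less KLF5 promoter-driven luciferase light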
* marks the source's active call; other numbers are inactive results; · = no result shown.

SMILES | Ba/F3 V617F tox | BaF3 parental | IEC-6 cytotox | APP transl inh | aSyn UTR inh | KLF5 inhibitor
O=C(CCCc1nc(-c2ccccc2Cl)no1)NC1CCCC1 | · | · | -6 | · | 99* | 47
Cc1[nH]c2ccc(-c3nnc(SCC(=O)N4CCCc5ccccc54)o3)cc2c1C | -3 | -1 | -4 | 8 | 3 | -9
COc1ccc(NC(=O)c2cc([N+](=O)[O-])ccc2O)cc1 | 15 | 18 | 11 | 12 | 85* | 84*
Cc1c(C(=O)NCc2ccc3c(c2)OCO3)oc2ccc(Br)cc12 | -5 | 0 | -1 | 8 | 7 | -9
COc1ccccc1/C=N/n1cnnc1 | -2 | 0 | 2 | -4 | 3 | 8
O=C(N/N=C/c1cccs1)c1n[nH]c2c1CCCC2 | 2 | 2 | 8 | · | 82* | -6
O=C1CC2(CCN(C(=O)c3c(F)cccc3Cl)CC2)Oc2ccccc21 | · | · | · | · | 21 | ·
O=C(NNc1nc(-c2ccc(F)cc2)cs1)c1ccccc1 | 4 | 10 | -1 | 6 | 90* | 2
COc1ccc2cc(-c3cc(C(=O)O)c4ccccc4n3)ccc2c1 | 13 | 15 | 3 | -84 | 78* | 41
Cc1ccc(C)c2c3c([nH]c12)-c1nonc1CC3 | 4 | 3 | 2 | -2 | 11 | -8
CCCNC(=O)c1ccc2c(=O)c(O)c(-c3cccc(Br)c3)[nH]c2c1 | · | · | · | · | 84* | ·
CC1(C)CC(=O)C(C(=S)Nc2ccccc2)=C(NCCN2CCOCC2)C1 | 0 | 35* | -6 | -6 | 22 | -15
CC(=O)Nc1cccc(Oc2ncnc3scc(-c4ccc(C(C)C)cc4)c23)c1 | 1 | 5 | 26* | 2 | 48 | -49
C(#Cc1ccccc1)C[N+]1(CC#Cc2cccc3ccccc23)CCOCC1 | 56* | 50* | -4 | -1 | · | -7
CCOC(=O)c1cnc(-n2nc(C)cc2C)nc1NNc1ncc(-c2ccccc2)cn1 | -3 | 1 | -1 | · | 83* | -10
Cc1cccc2cc3c(N)c(C#N)sc3nc12 | 4 | 7 | 5 | 16 | 84* | -7
O=C(O)C1C2CCC(C2)C1C(=O)N1CCCC1 (configuration not stated) | · | · | -1 | · | -13 | -26
Cc1cccc(N2CCCn3c2nc2c3c(=O)[nH]c(=O)n2C)c1 | · | · | 12 | · | -5 | -39
OC(c1cc(-c2ccc(C(F)(F)F)cc2)nc(C(F)(F)F)c1)C1CCCCN1 (configuration not stated) | 96* | 53* | 40* | · | 103* | -2
Cc1ccc(-n2cnc(N)c2C(=O)c2cccc([N+](=O)[O-])c2)cc1 | -5 | -1 | -4 | · | -4 | -5
CC(C)(C)c1ccc(C(=O)NCC(=O)O)cc1 | 2 | 5 | 11 | -2 | -10 | -34
Cc1ccc(OCC(=O)Nc2sc3c(c2C#N)CC(C)(C)NC3(C)C)cc1 | -1 | 7 | -4 | 26 | -7 | -55
Cc1oc2c(c1C(=O)O)C(=O)c1ccccc1C2=O | 6 | 19 | -14 | -12 | -62 | -11
O=C1c2ccccc2C(=O)C1c1ccnc2ccccc12 | -4 | 1 | 8 | -146 | 89* | -135
CCN(CC)c1ccc(NC(=O)c2ccc3c(c2)OCO3)cc1 | · | · | 10 | · | -133 | -124
O=C(Nc1ccccc1)C1=C[C@@H](c2ccc3c(c2)OCO3)C[C@@H](OCCCCO)O1 | · | · | · | · | -112 | ·
Cc1ccc(NC(=S)N2CCN(C(=O)C3CCCO3)CC2)cc1 (configuration not stated) | 3 | 3 | 9 | 8 | -5 | 5
Cc1[nH][nH]c(=O)c1C=Nc1ccc(C(F)(F)F)cc1 | 3 | 4 | 1 | 77* | -77 | -16
COc1ccccc1N1C(=O)c2cccc3c(C(=O)O)ccc(c23)C1=O | -2 | 3 | -2 | 5 | -3 | -14
CCC(=O)c1ccc(OCC(O)Cn2c(C)nc3ccccc32)cc1 (configuration not stated) | 42* | 44* | 6 | -8 | · | -34
